From PubChem BioAssay AID504467 (National Center for Advancing Translational Sciences (NCATS), 2011) come the findings set out here.

Among all 330,000 compounds or so, about 7,700 (2.3%) were called active. Another 26% or so got no clear call; they are omitted. Calls come from the whole dose curve; as a rule, active = well fitted inhibition curve with a large enough effect; inconclusive = small, poorly fitted or top-dose-only effect, or effect the other way; inactive = flat fitted curve, though single readings scatter. What follows is part of a selection rich in actives, with near analogues and random picks from the rest. Entries that show only a call come without a potency.
Potency is the fitted concentration of half-maximal effect.

This test is described as follows: qHTS screen for small molecules that inhibit ELG1-dependent DNA repair in human embryonic kidney (HEK293T) cells expressing luciferase-tagged ELG1. Note: nearly all actives have a fitted effect of over 55% in size. The note with it: HEK293T ELG1-luciferase reporter, luminescence, 16 h, DNA damage induced by 5-fluorouridine; series mostly up to 46.1 µM. In outline: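 Quantitative HTS, concentration-response format. 2,000 cells/well co-treated with 5-fluorouridine and compound, 16 hr in 5% CO2 at 37 °C; ONE-Glo luminescence read after 30 min.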
On the technique in general: Quantitative high-throughput screening tests each substance at several concentrations.
In the case of `Cc1ccc(OCCC(=O)OCC(=O)N2c3ccccc3NC(=O)C2(C)C)cc1`, the Potency result was “inactive”.

As for `O=C(c1ccc(Cl)c(S(=O)(=O)N2CCCCC2)c1)N1CCCCCC1`, the Potency result was “inactive”.

On to `Cc1sc2ncnc(SCC(=O)Nc3ccc(CN4CCCC4)cc3)c2c1C`, for which the Potency result is “inactive”.

Take `COc1ccc(OCCCON2C(=O)c3ccccc3C2=O)cc1`: the Potency result was “inactive”.

`O=C1NCC(=O)N(Cc2ccccc2)/C1=C/c1ccccc1`: the Potency result is “inactive”.

On to `COc1ccc2nc(Nc3nc(-c4cc5ccccc5oc4=O)cs3)sc2c1`, for which the Potency was 3.66 µM (active).

Regarding `O=C(NCCc1ccco1)C(=O)NCCC1CCCCN1S(=O)(=O)c1ccccc1` (stereo not drawn), the Potency entry is “inactive”.

For the molecule `Cc1cccc(NC(=O)c2ccc(S(=O)(=O)N(C)c3ccccc3)cc2)n1`, the Potency is 23.1 µM (active).

Turning to `Cc1ccc2cc(C)c(N3CCN(c4ccc(F)cc4)CC3)nc2c1`, the Potency result is “inactive”.

On to `C=CCn1c(SCC(=O)NC(=O)Cc2ccccc2)nc2ccccc2c1=O`, for which the Potency result was “inactive”.

As for `CCOC(=O)c1c(-c2ccc(C)cc2)csc1/N=C(\C)C1=C(O)c2ccccc2C1=O`, the Potency is 7.3 µM (active).

For the molecule `Cc1nn(-c2ccccc2)c(C)c1/C=N/NC(=O)CSc1nc2ccccc2c(=O)n1-c1ccccc1`, the Potency is 16.4 µM (active).

Turning to `O=C(CSc1nc2[nH]ncc2c(=O)n1-c1ccccc1)N1CCCc2ccccc21`, the Potency entry is “inactive”.

As for `Cn1c(CNC(=O)c2ccco2)nnc1SCC(=O)N1CCN(c2ccccc2)CC1`, the Potency entry was “inactive”.

Consider `CC1CCCCC1NCC(=O)Nc1ccccc1C(=O)Nc1ccccc1` (stereo not drawn), for which the Potency entry is “inactive”.

For the molecule `CSCCC(NS(=O)(=O)c1ccc(C)cc1)C(=O)NCCc1c[nH]c2ccccc12` (stereo not drawn), the Potency entry is “inactive”.

On to `c1csc(CN2CCN(Cc3cccs3)C2c2cccs2)c1`, for which the Potency result is “inactive”.

As for `CC(C)C[C@H]1CN=C(Nc2ccccc2)N1CC1CCCCC1`, the Potency result was “inactive”.

For the molecule `COC(=O)[C@]1(Cc2ccccc2)N[C@H](CN(C)S(=O)(=O)c2ccc(F)cc2)[C@@H]2C(=O)N(Cc3ccccc3)C(=O)[C@@H]21`, the Potency entry was “inactive”.

`COCCn1c(SCC(=O)Nc2cc(Cl)ccc2OC)nc2c(c1=O)SC(C)C2` (stereo not drawn): the Potency is 25.9 µM (active).

`Cc1nc(C(=O)Nc2ccc(Cl)cc2)sc1C1(C)CC(c2ccccc2)=NO1` (stereo not drawn): the Potency was 18.3 µM (active).

Consider `COC(=O)c1c(NC(=O)CCCC(=O)O)sc2c1CCCCC2`, for which the Potency result was “inactive”.

Consider `O=C(NCc1ccccc1CN1CCCC1)c1cccc(S(=O)(=O)Nc2ccc(F)cc2)c1`, for which the Potency result was “inactive”.

With `CC1C(=O)N(Cc2ccccc2)c2ccccc2N1C(=O)c1ccccc1` (stereo not drawn), the Potency was 25.9 µM (active).

As to `COc1ccc(CCN(C)C(=O)C2CCCN(Cc3ccc(OC)c(OC)c3)C2)cc1OC` (stereo not drawn), the Potency entry was “inactive”.

On to `COc1ccc(NC(=O)N2CCCC(c3nc(-c4ccc(F)cc4)no3)C2)cc1` (stereo not drawn), for which the Potency entry was “inactive”.

`O=C1COc2ccc(C(=O)CSc3ccc(Br)cc3)cc2N1`: the Potency result is “inactive”.

`COc1ccccc1C(CNC(=O)c1cccc(NS(=O)(=O)c2ccc(Br)cc2)c1)N(C)C` (stereo not drawn): the Potency entry is “inactive”.

On to `NC(N)=Nc1nc(-c2ccccc2)c2cc(Cl)ccc2n1`, for which the Potency result is “inactive”.

As to `O=C(Nc1ccc(S(=O)(=O)NCC2CCCO2)cc1)c1ccc(F)cc1` (stereo not drawn), the Potency entry is “inactive”.

Turning to `COc1ccc(NC(=O)CN(C)C(=O)c2cc(C3CC3)nn2-c2ccccc2)cc1`, the Potency result was “inactive”.

Consider `CN(c1ccc(OCC(=O)O)cc1)S(=O)(=O)c1ccc2ccccc2c1`, for which the Potency entry was “inactive”.

Consider `CC1(C)Cc2cccc(OCC(=O)NCc3ccccc3)c2O1`, for which the Potency result was “inactive”.

In the case of `O=C1C=C(c2cc(C(F)(F)F)cc(C(F)(F)F)c2)C[C@@H](c2ccc3c(c2)OCO3)C1`, the Potency result is “inactive”.

In the case of `CC(=O)Nc1cccc(OCC(=O)/C=C2\N(C)c3ccccc3C2(C)C)c1`, the Potency was 18.3 µM (active).

As for `Cc1ccc(NC(=O)c2ccc(Cl)nc2)cc1S(=O)(=O)N1CCOCC1`, the Potency was 23.1 µM (active).

`O=C(COC(=O)CCCN1C(=O)c2cccc3cccc(c23)C1=O)NC1CCS(=O)(=O)C1` (stereo not drawn): the Potency result was “inactive”.

`CCN(CC)CCCNC(=O)c1c(O)c2cc(F)cc3c2n(c1=O)C(C)CC3` (stereo not drawn): the Potency entry is “inactive”.

For `CC(C)=CCCC(C)CN1CCC(n2nccc2NC(=O)c2ccccc2)CC1` (stereo not drawn), the Potency result is “inactive”.

Consider `O=c1ccc2c(-c3ccccc3S(=O)(=O)O)c3ccc(O)c(O)c3oc-2c1O`, for which the Potency is 35.5 µM (active).

For `CN(C)c1ccnc2sc3c(=O)n(Cc4ccccc4)cnc3c12`, the Potency is 4.61 µM (active).

For the molecule `C/C(N)=C(/C#N)C(=O)COC(=O)c1cc(-c2ccccc2)nc2ccc(Br)cc12`, the Potency entry is “inactive”.

On to `CCOC(=O)c1ccc(N/C(=N/S(=O)(=O)c2ccccc2)c2ccccc2)cc1`, for which the Potency entry was “inactive”.

In the case of `CC(C)C[C@H](NC(=O)N1CC(=O)Nc2ccccc21)C(=O)N[C@H](Cc1ccccc1)C(=O)O`, the Potency result is “inactive”.

In the case of `Cc1ccc(NC(=S)NCCc2ccc(Cl)cc2)c(C)c1`, the Potency entry is “inactive”.

On to `CC(=O)Nc1nc(C)c(-c2csc(Nc3ccc(S(N)(=O)=O)cc3)n2)s1`, for which the Potency entry is “inactive”.

`O=C(COC(=O)CN1C(=O)C2CCCCC2C1=O)Nc1ccc(F)c(F)c1F` (stereo not drawn): the Potency result is “inactive”.

In the case of `CCOc1ncccc1C(=O)OCC(=O)c1c[nH]c2ccccc12`, the Potency result was “inactive”.

As to `O=c1[nH]c(N2CCN(Cc3ccc4c(c3)OCO4)CC2)nc2c1CCCC2`, the Potency result was “inactive”.

Regarding `COc1ccc(C(=O)CSc2nnc(-c3ccco3)o2)cc1`, the Potency result is “inactive”.

With `COc1cc(C(=O)NCc2ccc(-n3cccc3)cc2)cc(OC)c1OC`, the Potency result is “inactive”.

As to `Cc1cc(=O)oc2c3c(cc(OCC(=O)N[C@H](C(=O)O)c4ccccc4)c12)OC(C)(C)CC3`, the Potency entry was “inactive”.

Regarding `O=C(CCNC(=O)c1ccc(Br)cc1)NCC(c1ccco1)N1CCCCC1` (stereo not drawn), the Potency entry is “inactive”.

As to `Cc1cccc(-c2nc3ccccc3c(=O)n2NC(=O)Cc2ccc(Cl)cc2)c1`, the Potency result was “inactive”.

Take `CCOC(=O)C1CCCN(C(=O)CSc2nnc3nc(C)cc(C)n23)C1` (stereo not drawn): the Potency entry was “inactive”.

In the case of `COc1ccc(NC(=O)CN(C)C(=O)c2cccc(S(=O)(=O)N3CCN(c4ccccc4)CC3)c2)cc1`, the Potency entry was “inactive”.

Take `CC(C)(C)OC(=O)Nc1ccc([C@@H](NC(=O)OC(C)(C)C)C(=O)OC(C)(C)C)cc1`: the Potency result is “inactive”.

For the molecule `COc1ccc(-c2c(-c3cc(OC)cc(OC)c3)n(C)c3ccc(-c4ccn[nH]4)cc23)cc1`, the Potency is 6.51 µM (active).

With `CCOc1ccc(CCNC(=O)COC(=O)c2ccc(F)c(S(=O)(=O)N3CCOCC3)c2)cc1OCC`, the Potency entry is “inactive”.

As to `CCc1nc2ccccc2c(C(=O)NCc2ccc(OC)cc2)c1C`, the Potency result is “inactive”.

Consider `NS(=O)(=O)c1ccc(NC(=O)COC(=O)c2ccc(Cl)nc2)cc1`, for which the Potency result is “inactive”.

Regarding `Cn1c(-c2sccc2OCc2cccc(C(F)(F)F)c2)n[nH]c1=S`, the Potency is 23.1 µM (active).

Turning to `COc1ccc(NS(=O)(=O)c2ccc(C)c(C(=O)N(C)Cc3ccc(OC)cc3OC)c2)cc1`, the Potency entry was “inactive”.

`CCNC(=O)NC(=O)C(C)OC(=O)C1CCN(S(=O)(=O)c2ccccc2F)CC1` (stereo not drawn): the Potency entry was “inactive”.

Turning to `COc1ccc(CCN(C)C(=O)C23CC4CC(CC(Cl)(C4)C2)C3)cc1OC`, the Potency result is “inactive”.

Turning to `Cn1c(-c2sc3cc(C(F)(F)F)cnc3c2-c2ccccc2)n[nH]c1=S`, the Potency entry was “inactive”.

For the molecule `Cc1ccc(Oc2nc(-c3ccccn3)nc3ccccc23)cc1`, the Potency is 18.3 µM (active).

`COc1cc(NC(=O)COC(=O)c2cc(S(=O)(=O)N3CCOCC3)ccc2F)cc(OC)c1`: the Potency entry is “inactive”.

On to `CC12CCC(C(=O)N3CCN(c4ncccn4)CC3)(c3nc4ccccc4nc31)C2(C)C` (stereo not drawn), for which the Potency was 4.11 µM (active).

For the molecule `COc1cc(NC(=O)c2[nH]cnc2C(N)=O)cc(C(=O)Nc2cccc(C(F)(F)F)c2)c1`, the Potency is 5.8 µM (active).

On to `O=C(CSc1c2c(nc3ccc(Cl)cc13)CCCC2)NCc1ccco1`, for which the Potency entry is “inactive”.

For `O=S(=O)(c1ccc(F)cc1)N1CCN(Cc2ccccc2C(F)(F)F)CC1`, the Potency entry is “inactive”.

With `CC(C)CNC(=O)C1CCCN(S(=O)(=O)c2ccc(-n3cnnn3)cc2)C1` (stereo not drawn), the Potency entry is “inactive”.

Take `CC1(C(=O)N/N=C/c2cc3c(cc2Br)OCO3)CC1(Br)Br` (stereo not drawn): the Potency result was “inactive”.

`CCC(=O)Nc1ccc2c(c1)nc(CCN1CCN(c3ccccn3)CC1)n2C`: the Potency result is “inactive”.

For the molecule `Cc1ccccc1NC(=O)Cc1nnc(SCC(=O)N2CCN(c3ccccc3)CC2)n1C`, the Potency result is “inactive”.

In the case of `COc1ccc(NC(=O)C(C)N2c3cccc4cccc(c34)S2(=O)=O)c(OC)c1` (stereo not drawn), the Potency entry is “inactive”.

Regarding `CCOc1ccccc1NC(=O)Cn1nnc(C(=O)NCc2cccs2)c1N`, the Potency entry is “inactive”.

For `Cc1nc2ccccc2c(=O)n1-c1ccc(F)c(NC(=O)c2cccs2)c1`, the Potency result is “inactive”.

Consider `O=C1CCC/C=C/C[C@@H](CC(=O)N(CCO)Cc2ccccc2)C(=O)NC[C@H](c2ccccc2)O1`, for which the Potency result was “inactive”.

Take `COc1cc(C(=O)NCc2nnc(SCC(=O)c3ccc(Cl)cc3)o2)cc(OC)c1OC`: the Potency result is “inactive”.

`CC(=O)N1CCOc2ccc(S(=O)(=O)N3CCN(c4cccc(C(F)(F)F)c4)CC3)cc21`: the Potency entry is “inactive”.

With `COc1ccc(-c2nn(C)c(=O)c3ccccc23)cc1CNC(=O)C1CCCCC1`, the Potency is 20.6 µM (active).

As to `O=C(NC(=S)Nc1ccc(S(=O)(=O)N2CCOCC2)cc1)c1ccccc1[N+](=O)[O-]`, the Potency result is “inactive”.

Turning to `COc1ccc(-c2cc(C(=O)NCCCN3CCCC3=O)c3ccccc3n2)cc1OC`, the Potency is 20.6 µM (active).

Regarding `COC(=O)c1cc(NC(=O)c2ccco2)ccc1N1CCOCC1`, the Potency result is “inactive”.

On to `COc1ccccc1Oc1ccc(S(=O)(=O)Nc2cccnc2)cc1`, for which the Potency entry was “inactive”.

Consider `CC(C)CC1NC(=O)c2cc(Cl)ccc2-n2c1nc1ccccc1c2=O` (stereo not drawn), for which the Potency entry is “inactive”.

In the case of `O=C(c1cc2cc(F)ccc2[nH]1)N1CCN(c2ccc(F)cc2)CC1`, the Potency entry is “inactive”.

For the molecule `COc1ccc(-c2cc(C(=O)n3cnc4ccccc43)c3ccccc3n2)cc1`, the Potency entry was “inactive”.

As to `CN1CCC(N(C)S(=O)(=O)c2ccc(NC(=O)c3cccc(C#N)c3)cc2)CC1`, the Potency result was “inactive”.

`CN(C(=O)COc1ccccc1)c1nnc(-c2ccncc2)s1`: the Potency result was “inactive”.

In the case of `COCCCNc1nc2c(-c3cccc(C(F)(F)F)c3)nnn2c2ccccc12`, the Potency result is “inactive”.
